Measured values from PMC5540273 (PLoS ONE, 2017).

Columns and labels:
Conditions in all cases: concentration: 1 μM, replicates: in singlicate; n = 1
CDK4-cyclinD1 = tested on: CDK4-cyclinD1
CDK4-cyclinD3 = tested on: CDK4-cyclinD3
CDK4 = tested on: CDK4
CDK5 = tested on: CDK5
CDK7 = tested on: CDK7
CDK8 = tested on: CDK8
CDK9 = tested on: CDK9
CDKL1 = tested on: CDKL1
CDKL2 = tested on: CDKL2
CDKL3 = tested on: CDKL3
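Note: KINOMEscan kinase panel screen.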

O=C(Nc1n[nH]c2nc(-c3cccs3)c(Br)cc12)C1CC1 [SB-735297]
%Inh (CDK4-cyclinD1): 0%
%Inh (CDK4-cyclinD3): 0%
%Inh (CDK4): 0%
%Inh (CDK5): 0%
%Inh (CDK7): 16%
%Inh (CDK8): 0%
%Inh (CDK9): 0%
%Inh (CDKL1): 34%
%Inh (CDKL2): 96.4%
%Inh (CDKL3): 0%

CC(C)c1ccc(O)cc1Nc1ccnc2ccc(C(F)(F)F)cc12 [GW482059]
%Inh (CDK4-cyclinD1): 85%
%Inh (CDK4-cyclinD3): 0%
%Inh (CDK4): 0%
%Inh (CDK5): 0%
%Inh (CDK7): 0%
%Inh (CDK8): 25%
%Inh (CDK9): 0%
%Inh (CDKL1): 0%
%Inh (CDKL2): 5%
%Inh (CDKL3): 0%

CS(=O)(=O)CCNCc1nc(-c2ccc3ncnc(Nc4ccc5c(cnn5Cc5ccccc5)c4)c3c2)cs1.Cl.Cl [GW569716]
%Inh (CDK4-cyclinD1): 41%
%Inh (CDK4-cyclinD3): 0%
%Inh (CDK4): 39%
%Inh (CDK5): 18%
%Inh (CDK7): 0%
%Inh (CDK8): 41%
%Inh (CDK9): 0%
%Inh (CDKL1): 0%
%Inh (CDKL2): 11%
%Inh (CDKL3): 100%

Cc1ccc(NC(=O)Nc2ccc(Cl)c(C(F)(F)F)c2)cc1-c1ccc(C(=O)Nc2ccncc2)cc1 [GSK1398470]
%Inh (CDK4-cyclinD1): 0%
%Inh (CDK4-cyclinD3): 0%
%Inh (CDK4): 0%
%Inh (CDK5): 0%
%Inh (CDK7): 0%
%Inh (CDK8): 36%
%Inh (CDK9): 0%
%Inh (CDKL1): 86%
%Inh (CDKL2): 34%
%Inh (CDKL3): 0%

COC(=O)C(Cc1ccccc1)NC(=O)NC1CCN(c2ccnc(Nc3ccc(F)cc3)n2)C1 (centres unmarked) [GSK1379714]
%Inh (CDK4-cyclinD1): 29%
%Inh (CDK4-cyclinD3): 0%
%Inh (CDK4): 5%
%Inh (CDK5): 0%
%Inh (CDK7): 0%
%Inh (CDK8): 48%
%Inh (CDK9): 0%
%Inh (CDKL1): 8%
%Inh (CDKL2): 9%
%Inh (CDKL3): 0%
